Positions count from the first letter of the chain named.

Some targets named below: PITX2 (Homo sapiens, UniProt Q99697 72-157); CRX (Homo sapiens, UniProt O43186 26-111, E42D); HOXA4 (Homo sapiens, UniProt Q00056 201-287).
Holding throughout (experiment): PBM; 200 nM protein, PBS
Conditions in all cases: dsDNA, one strand shown

The target of test [1] is T1, NKX2-6 (Homo sapiens, UniProt A6NCS4 118-204, R150C).
T1 sequence: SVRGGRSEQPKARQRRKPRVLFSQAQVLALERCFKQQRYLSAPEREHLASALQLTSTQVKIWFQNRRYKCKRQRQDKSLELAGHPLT

For test [2], the target named is HOXB9 (Homo sapiens, UniProt P17482 171-250).
Chain of HOXB9 (Homo sapiens, UniProt P17482 171-250) (P17482 171-250): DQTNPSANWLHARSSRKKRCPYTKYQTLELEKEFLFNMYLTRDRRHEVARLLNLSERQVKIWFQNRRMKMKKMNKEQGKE
The target in test [3] is HOXB9 (Homo sapiens, UniProt P17482 171-250, R186Q).
Chain of HOXB9 (Homo sapiens, UniProt P17482 171-250, R186Q) (P17482 171-250 R186Q): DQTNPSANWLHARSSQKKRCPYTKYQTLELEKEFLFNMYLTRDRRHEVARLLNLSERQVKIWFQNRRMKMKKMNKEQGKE
In the next test the target is T2, SIX6 (Homo sapiens, UniProt O95475 114-200, T139Q).
T2 sequence: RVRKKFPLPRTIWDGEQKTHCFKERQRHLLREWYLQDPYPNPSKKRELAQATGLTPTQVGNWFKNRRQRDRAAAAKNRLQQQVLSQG

Test [4] addresses NKX3-2 (Homo sapiens, UniProt P78367 192-278, P234S).
Test [5] concerns the target NKX3-2 (Homo sapiens, UniProt P78367 192-278).
The target of test [6] is T3, NKX2-6 (Homo sapiens, UniProt A6NCS4 118-204).
T3 sequence: T1 sequence with C33R

The target of test [7] is T4, NKX2-6 (Homo sapiens, UniProt A6NCS4 118-204, F151L).
T4 sequence: T1 sequence with C33R, F34L

Test [8] has as its target PROP1 (Homo sapiens, UniProt O75360 56-141).
For test [9], the target named is PROP1 (Homo sapiens, UniProt O75360 56-141, R99H).
Chain of PROP1 (Homo sapiens, UniProt O75360 56-141, R99H) (O75360 56-141 R99H): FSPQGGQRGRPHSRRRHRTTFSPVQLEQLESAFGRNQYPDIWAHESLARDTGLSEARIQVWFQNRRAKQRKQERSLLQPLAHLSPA
Test [10] addresses PROP1 (Homo sapiens, UniProt O75360 56-141, F88S).
Test [11] has as its target ALX1 (Homo sapiens, UniProt Q15699 118-204, L144V).
In test [12] the target is ALX1 (Homo sapiens, UniProt Q15699 118-204, L144R).
Chain of ALX1 (Homo sapiens, UniProt Q15699 118-204, L144R) (Q15699 118-204 L144R): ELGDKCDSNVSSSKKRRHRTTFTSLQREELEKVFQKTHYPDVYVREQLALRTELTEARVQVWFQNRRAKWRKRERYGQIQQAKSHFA
Test [13] addresses ALX1 (Homo sapiens, UniProt Q15699 118-204).
Test [14] has as its target HOXC9 (Homo sapiens, UniProt P31274 178-260).
The target of test [15] is HOXC9 (Homo sapiens, UniProt P31274 178-260, R193K).
Chain of HOXC9 (Homo sapiens, UniProt P31274 178-260, R193K) (P31274 178-260 R193K): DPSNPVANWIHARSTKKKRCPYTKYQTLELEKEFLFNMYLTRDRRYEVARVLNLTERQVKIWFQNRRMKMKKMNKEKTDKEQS
For test [16], the target named is HOXC9 (Homo sapiens, UniProt P31274 178-260, R222W).
Chain of HOXC9 (Homo sapiens, UniProt P31274 178-260, R222W) (P31274 178-260 R222W): as the sequence (P31274 178-260 R193K) above, with K16R, R45W counted along it
Test [17] addresses ALX3 (Homo sapiens, UniProt O95076 139-225, N203Q).
Test [18] deals with HOXD13 (Homo sapiens, UniProt P35453 263-343, T313R).
Chain of HOXD13 (Homo sapiens, UniProt P35453 263-343, T313R) (P35453 263-343 T313R): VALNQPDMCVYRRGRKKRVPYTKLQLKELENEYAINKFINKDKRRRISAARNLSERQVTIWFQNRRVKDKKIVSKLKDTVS
Test [19] has as its target HOXD13 (Homo sapiens, UniProt P35453 263-343).
The target of test [20] is ALX3 (Homo sapiens, UniProt O95076 139-225).
Chain of ALX3 (Homo sapiens, UniProt O95076 139-225) (O95076 139-225): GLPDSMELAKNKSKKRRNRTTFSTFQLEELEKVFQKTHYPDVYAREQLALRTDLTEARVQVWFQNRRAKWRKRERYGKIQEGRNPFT
Test [21] addresses ALX3 (Homo sapiens, UniProt O95076 139-225, L168Q).
The target in test [22] is HOXD13 (Homo sapiens, UniProt P35453 263-343, T313A).
Chain of HOXD13 (Homo sapiens, UniProt P35453 263-343, T313A) (P35453 263-343 T313A): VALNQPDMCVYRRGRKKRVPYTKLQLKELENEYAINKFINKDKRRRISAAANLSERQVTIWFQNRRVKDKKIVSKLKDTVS
The target of test [23] is ALX3 (Homo sapiens, UniProt O95076 139-225, L168V).
Chain of ALX3 (Homo sapiens, UniProt O95076 139-225, L168V) (O95076 139-225 L168V): as the sequence (O95076 139-225) above, with L30V counted along it
Test [24] deals with ALX3 (Homo sapiens, UniProt O95076 139-225, N203S).
Chain of ALX3 (Homo sapiens, UniProt O95076 139-225, N203S) (O95076 139-225 N203S): as the sequence (O95076 139-225) above, with N65S counted along it

Chain of NKX3-2 (Homo sapiens, UniProt P78367 192-278) (P78367 192-278): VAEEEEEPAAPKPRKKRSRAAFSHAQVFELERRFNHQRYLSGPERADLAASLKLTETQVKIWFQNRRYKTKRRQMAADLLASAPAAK
Chain of PROP1 (Homo sapiens, UniProt O75360 56-141, F88S) (O75360 56-141 F88S): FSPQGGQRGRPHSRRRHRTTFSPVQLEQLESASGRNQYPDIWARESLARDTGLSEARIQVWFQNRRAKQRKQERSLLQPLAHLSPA
Chain of NKX3-2 (Homo sapiens, UniProt P78367 192-278, P234S) (P78367 192-278 P234S): as the sequence (P78367 192-278) above, with P43S counted along it
Chain of HOXC9 (Homo sapiens, UniProt P31274 178-260) (P31274 178-260): as the sequence (P31274 178-260 R193K) above, with K16R counted along it
Chain of PROP1 (Homo sapiens, UniProt O75360 56-141) (O75360 56-141): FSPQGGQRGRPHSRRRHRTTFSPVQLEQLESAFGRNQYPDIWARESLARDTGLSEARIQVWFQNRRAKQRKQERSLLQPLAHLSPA
Chain of CRX (O43186 26-111 E42D): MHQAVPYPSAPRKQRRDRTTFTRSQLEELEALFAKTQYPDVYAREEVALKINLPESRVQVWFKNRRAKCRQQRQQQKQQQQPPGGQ
Chain of HOXD13 (Homo sapiens, UniProt P35453 263-343) (P35453 263-343): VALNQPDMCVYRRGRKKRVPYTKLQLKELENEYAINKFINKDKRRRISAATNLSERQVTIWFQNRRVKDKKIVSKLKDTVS
Chain of ALX3 (Homo sapiens, UniProt O95076 139-225, L168Q) (O95076 139-225 L168Q): as the sequence (O95076 139-225) above, with L30Q counted along it
Chain of HOXA4 (Q00056 201-287): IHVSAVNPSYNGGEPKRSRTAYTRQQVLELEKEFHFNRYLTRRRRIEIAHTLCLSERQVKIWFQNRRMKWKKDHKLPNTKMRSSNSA
Chain of ALX3 (Homo sapiens, UniProt O95076 139-225, N203Q) (O95076 139-225 N203Q): as the sequence (O95076 139-225) above, with N65Q counted along it
Chain of ALX1 (Homo sapiens, UniProt Q15699 118-204) (Q15699 118-204): as the sequence (Q15699 118-204 L144R) above, with R27L counted along it
Chain of ALX1 (Homo sapiens, UniProt Q15699 118-204, L144V) (Q15699 118-204 L144V): as the sequence (Q15699 118-204 L144R) above, with R27V counted along it

Take CCGGACCC: the binding signal with NKX2-6 [1] is 9.31 upbm affinity estimate (log intensity, higher = more binding, comparable within an allelic series).

On to ATAGATAA, for which the binding signal was 10.4 upbm affinity estimate (log intensity, higher = more binding, comparable within an allelic series) with HOXB9 [2] and 10.4 upbm affinity estimate (log intensity, higher = more binding, comparable within an allelic series) with HOXB9 [3].

As to ATGATTTA, the binding signal with HOXB9 [2] is 10.6 upbm affinity estimate (log intensity, higher = more binding, comparable within an allelic series); in the test with HOXB9 [3] it was 10.4 upbm affinity estimate (log intensity, higher = more binding, comparable within an allelic series).

For CGTTTAAA, the binding signal with HOXB9 [2] is 10.2 upbm affinity estimate (log intensity, higher = more binding, comparable within an allelic series); in the test with HOXB9 [3], 9.99 upbm affinity estimate (log intensity, higher = more binding, comparable within an allelic series).

GATACCCA: in the test with SIX6, the binding signal is 11.2 upbm affinity estimate (log intensity, higher = more binding, comparable within an allelic series).

In the case of ATATTTCC, the binding signal with HOXB9 [2] is 9.97 upbm affinity estimate (log intensity, higher = more binding, comparable within an allelic series); in the test with HOXB9 [3] it was 9.85 upbm affinity estimate (log intensity, higher = more binding, comparable within an allelic series).

With TACTGTAA, the binding signal in the test with HOXB9 [2] was 10.2 upbm affinity estimate (log intensity, higher = more binding, comparable within an allelic series); with HOXB9 [3], 10.1 upbm affinity estimate (log intensity, higher = more binding, comparable within an allelic series).

For the sequence CACAGGCG, the binding signal in the test with NKX2-6 [1] was 9.43 upbm affinity estimate (log intensity, higher = more binding, comparable within an allelic series).

On to GATCCGAC, for which the binding signal with NKX2-6 [1] was 9.56 upbm affinity estimate (log intensity, higher = more binding, comparable within an allelic series).

As to AATCAATA, the binding signal in the test with HOXB9 [2] was 10.5 upbm affinity estimate (log intensity, higher = more binding, comparable within an allelic series); with HOXB9 [3] it was 10.4 upbm affinity estimate (log intensity, higher = more binding, comparable within an allelic series).

For the sequence AAATCTTA, the binding signal with HOXB9 [2] is 9.84 upbm affinity estimate (log intensity, higher = more binding, comparable within an allelic series); with HOXB9 [3], 9.77 upbm affinity estimate (log intensity, higher = more binding, comparable within an allelic series).

For AAGTGGTG, the binding signal was 11.6 upbm affinity estimate (log intensity, higher = more binding, comparable within an allelic series) with NKX2-6 [1]; 12.7 upbm affinity estimate (log intensity, higher = more binding, comparable within an allelic series) with NKX3-2 [4]; 12.8 upbm affinity estimate (log intensity, higher = more binding, comparable within an allelic series) with NKX3-2 [5].

As to GATAAGTA, the binding signal with NKX2-6 [1] was 11.6 upbm affinity estimate (log intensity, higher = more binding, comparable within an allelic series); with NKX2-6 [6], 13.3 upbm affinity estimate (log intensity, higher = more binding, comparable within an allelic series); with NKX2-6 [7] it was 10.6 upbm affinity estimate (log intensity, higher = more binding, comparable within an allelic series).

Turning to GCCGACCA, the binding signal with NKX2-6 [1] was 9.61 upbm affinity estimate (log intensity, higher = more binding, comparable within an allelic series); in the test with PITX2, 7.83 upbm affinity estimate (log intensity, higher = more binding, comparable within an allelic series).

In the case of CACAGGCC, the binding signal with NKX2-6 [1] is 9.58 upbm affinity estimate (log intensity, higher = more binding, comparable within an allelic series); in the test with PROP1 [8], 6.73 upbm affinity estimate (log intensity, higher = more binding, comparable within an allelic series); in the test with PROP1 [9] it was 6.9 upbm affinity estimate (log intensity, higher = more binding, comparable within an allelic series); in the test with PROP1 [10] it was 6.72 upbm affinity estimate (log intensity, higher = more binding, comparable within an allelic series).

Regarding CGCGGGCC, the binding signal with NKX2-6 [1] was 9.38 upbm affinity estimate (log intensity, higher = more binding, comparable within an allelic series); with ALX1 [11], 6.41 upbm affinity estimate (log intensity, higher = more binding, comparable within an allelic series); in the test with ALX1 [12], 6.28 upbm affinity estimate (log intensity, higher = more binding, comparable within an allelic series); in the test with NKX3-2 [4], 10.4 upbm affinity estimate (log intensity, higher = more binding, comparable within an allelic series); in the test with ALX1 [13], 6.3 upbm affinity estimate (log intensity, higher = more binding, comparable within an allelic series); with NKX3-2 [5], 10.4 upbm affinity estimate (log intensity, higher = more binding, comparable within an allelic series).

As for AAAGTGCA, the binding signal with NKX2-6 [1] was 11.2 upbm affinity estimate (log intensity, higher = more binding, comparable within an allelic series); in the test with NKX2-6 [6], 12.2 upbm affinity estimate (log intensity, higher = more binding, comparable within an allelic series); in the test with NKX2-6 [7] it was 10.1 upbm affinity estimate (log intensity, higher = more binding, comparable within an allelic series).

Consider AACTAATC, for which, in the test with CRX, the binding signal is 12.7 upbm affinity estimate (log intensity, higher = more binding, comparable within an allelic series).

In the case of GATTAAGA, the binding signal with CRX was 12.7 upbm affinity estimate (log intensity, higher = more binding, comparable within an allelic series).

Turning to CATGGTAA, the binding signal with HOXC9 [14] was 10.9 upbm affinity estimate (log intensity, higher = more binding, comparable within an allelic series); with HOXC9 [15], 11 upbm affinity estimate (log intensity, higher = more binding, comparable within an allelic series).

On to AGCCCCCG, for which the binding signal in the test with NKX2-6 [1] was 9.1 upbm affinity estimate (log intensity, higher = more binding, comparable within an allelic series); in the test with PROP1 [8], 6.76 upbm affinity estimate (log intensity, higher = more binding, comparable within an allelic series); with PROP1 [9], 6.62 upbm affinity estimate (log intensity, higher = more binding, comparable within an allelic series); with PROP1 [10] it was 6.15 upbm affinity estimate (log intensity, higher = more binding, comparable within an allelic series).

As for AAGTGCTC, the binding signal with NKX2-6 [1] was 11.6 upbm affinity estimate (log intensity, higher = more binding, comparable within an allelic series); in the test with NKX3-2 [4], 12.5 upbm affinity estimate (log intensity, higher = more binding, comparable within an allelic series); with NKX3-2 [5], 12.7 upbm affinity estimate (log intensity, higher = more binding, comparable within an allelic series).

Turning to ACCTGGTG, the binding signal is 9.61 upbm affinity estimate (log intensity, higher = more binding, comparable within an allelic series) with NKX2-6 [1]; 6.8 upbm affinity estimate (log intensity, higher = more binding, comparable within an allelic series) in the test with PROP1 [8]; 6.74 upbm affinity estimate (log intensity, higher = more binding, comparable within an allelic series) with PROP1 [9]; 6.77 upbm affinity estimate (log intensity, higher = more binding, comparable within an allelic series) with PROP1 [10].

For CACTTACA, the binding signal in the test with NKX2-6 [1] is 11.6 upbm affinity estimate (log intensity, higher = more binding, comparable within an allelic series); in the test with NKX2-6 [7] it was 10.6 upbm affinity estimate (log intensity, higher = more binding, comparable within an allelic series); with NKX3-2 [4], 12.6 upbm affinity estimate (log intensity, higher = more binding, comparable within an allelic series); in the test with NKX3-2 [5], 12.6 upbm affinity estimate (log intensity, higher = more binding, comparable within an allelic series).

For the sequence TATCTCAA, the binding signal with HOXC9 [14] was 11 upbm affinity estimate (log intensity, higher = more binding, comparable within an allelic series).

Take GGGGGACC: the binding signal with NKX2-6 [1] is 8.9 upbm affinity estimate (log intensity, higher = more binding, comparable within an allelic series); with NKX2-6 [6], 9.01 upbm affinity estimate (log intensity, higher = more binding, comparable within an allelic series); with NKX2-6 [7] it was 8.91 upbm affinity estimate (log intensity, higher = more binding, comparable within an allelic series).

Take ATCACTTA: the binding signal with NKX2-6 [1] was 11.6 upbm affinity estimate (log intensity, higher = more binding, comparable within an allelic series); with NKX2-6 [6] it was 13.3 upbm affinity estimate (log intensity, higher = more binding, comparable within an allelic series); with NKX2-6 [7] it was 10.4 upbm affinity estimate (log intensity, higher = more binding, comparable within an allelic series).

Take AAGGCCCA: the binding signal was 9.71 upbm affinity estimate (log intensity, higher = more binding, comparable within an allelic series) in the test with NKX2-6 [1]; 10.7 upbm affinity estimate (log intensity, higher = more binding, comparable within an allelic series) in the test with NKX3-2 [4]; 10.7 upbm affinity estimate (log intensity, higher = more binding, comparable within an allelic series) in the test with NKX3-2 [5].

In the case of GTCGATAA, the binding signal was 10.9 upbm affinity estimate (log intensity, higher = more binding, comparable within an allelic series) in the test with HOXC9 [14]; 8.04 upbm affinity estimate (log intensity, higher = more binding, comparable within an allelic series) with PROP1 [8]; 10.3 upbm affinity estimate (log intensity, higher = more binding, comparable within an allelic series) with HOXC9 [16].

On to AAGTACAT, for which the binding signal in the test with NKX2-6 [1] was 11.6 upbm affinity estimate (log intensity, higher = more binding, comparable within an allelic series); in the test with NKX3-2 [4] it was 12.4 upbm affinity estimate (log intensity, higher = more binding, comparable within an allelic series); in the test with NKX3-2 [5], 12.6 upbm affinity estimate (log intensity, higher = more binding, comparable within an allelic series).

Take CCGTGCCG: the binding signal with NKX2-6 [1] was 9.27 upbm affinity estimate (log intensity, higher = more binding, comparable within an allelic series); in the test with ALX3 [17], 7.7 upbm affinity estimate (log intensity, higher = more binding, comparable within an allelic series); with HOXD13 [18], 9.53 upbm affinity estimate (log intensity, higher = more binding, comparable within an allelic series); with HOXD13 [19] it was 9.45 upbm affinity estimate (log intensity, higher = more binding, comparable within an allelic series); with ALX3 [20], 7.7 upbm affinity estimate (log intensity, higher = more binding, comparable within an allelic series); with ALX3 [21], 7.76 upbm affinity estimate (log intensity, higher = more binding, comparable within an allelic series). Besides, the binding signal with HOXD13 [22] is 9.84 upbm affinity estimate (log intensity, higher = more binding, comparable within an allelic series); with ALX3 [23] it was 7.72 upbm affinity estimate (log intensity, higher = more binding, comparable within an allelic series); with ALX3 [24] it was 7.71 upbm affinity estimate (log intensity, higher = more binding, comparable within an allelic series).

With ATGAGAAT, the binding signal in the test with HOXC9 [14] was 10.8 upbm affinity estimate (log intensity, higher = more binding, comparable within an allelic series); in the test with HOXA4, 11.2 upbm affinity estimate (log intensity, higher = more binding, comparable within an allelic series).

Turning to AAAGTGGT, the binding signal in the test with NKX2-6 [1] was 11.7 upbm affinity estimate (log intensity, higher = more binding, comparable within an allelic series); in the test with NKX3-2 [4], 12.7 upbm affinity estimate (log intensity, higher = more binding, comparable within an allelic series); with NKX3-2 [5], 12.8 upbm affinity estimate (log intensity, higher = more binding, comparable within an allelic series).

In the case of AAGTGGCA, the binding signal was 11.6 upbm affinity estimate (log intensity, higher = more binding, comparable within an allelic series) with NKX2-6 [1]; 12.6 upbm affinity estimate (log intensity, higher = more binding, comparable within an allelic series) with NKX3-2 [4]; 12.7 upbm affinity estimate (log intensity, higher = more binding, comparable within an allelic series) with NKX3-2 [5].

(Values after article PMC11006913.)
